The values below come from article PMC4336329 (PLoS ONE, 2015).

Molecules are shown by their SMILES. The whole screen tested about 310,000 compounds, of which about 14,000 (4.5%) showed an effect of 50% or more. The effect is printed as a negative number. The sample as a whole holds a higher share of strong results than the screen did.
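Also: peak tail current of the secondary pulse compared with the same well before compound.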

Sequence of human ether-à-go-go-related gene (hERG) potassium channel (Q12809 whole entry, looked up): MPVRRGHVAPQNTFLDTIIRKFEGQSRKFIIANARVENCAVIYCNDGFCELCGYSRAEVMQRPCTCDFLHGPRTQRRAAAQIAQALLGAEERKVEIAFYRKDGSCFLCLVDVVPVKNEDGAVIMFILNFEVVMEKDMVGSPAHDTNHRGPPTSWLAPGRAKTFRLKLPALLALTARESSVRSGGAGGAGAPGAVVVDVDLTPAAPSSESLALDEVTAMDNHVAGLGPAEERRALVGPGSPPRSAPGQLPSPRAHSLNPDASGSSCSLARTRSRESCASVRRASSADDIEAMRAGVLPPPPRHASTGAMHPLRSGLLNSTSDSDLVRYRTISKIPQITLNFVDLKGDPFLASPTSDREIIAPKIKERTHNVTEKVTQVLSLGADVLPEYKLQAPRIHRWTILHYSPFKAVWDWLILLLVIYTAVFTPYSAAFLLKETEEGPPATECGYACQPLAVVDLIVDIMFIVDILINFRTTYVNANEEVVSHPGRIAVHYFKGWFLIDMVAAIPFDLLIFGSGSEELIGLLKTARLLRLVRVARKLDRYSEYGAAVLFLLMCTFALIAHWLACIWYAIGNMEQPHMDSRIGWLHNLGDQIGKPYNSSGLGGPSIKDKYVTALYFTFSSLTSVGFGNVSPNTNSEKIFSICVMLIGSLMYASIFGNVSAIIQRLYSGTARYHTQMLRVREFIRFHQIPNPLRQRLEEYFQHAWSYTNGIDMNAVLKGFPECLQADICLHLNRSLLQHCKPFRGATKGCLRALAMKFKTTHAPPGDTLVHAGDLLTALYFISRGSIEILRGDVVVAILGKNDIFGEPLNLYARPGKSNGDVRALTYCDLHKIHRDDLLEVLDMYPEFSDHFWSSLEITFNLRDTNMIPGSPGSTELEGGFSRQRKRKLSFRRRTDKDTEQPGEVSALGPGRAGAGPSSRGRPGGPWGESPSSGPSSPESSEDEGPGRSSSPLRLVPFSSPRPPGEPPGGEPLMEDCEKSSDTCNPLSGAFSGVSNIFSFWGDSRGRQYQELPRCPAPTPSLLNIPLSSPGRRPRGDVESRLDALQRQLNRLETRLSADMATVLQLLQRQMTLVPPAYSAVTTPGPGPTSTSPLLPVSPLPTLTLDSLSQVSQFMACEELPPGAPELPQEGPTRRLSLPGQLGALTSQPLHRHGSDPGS

This test concerns the target human ether-à-go-go-related gene (hERG) potassium channel (human, UniProt Q12809). The test can be described thus: primary screen, population patch clamp on CHO cells stably expressing hERG; higher = less effect of the substance.
With `O=C1CN(Cc2nc3cc(Cl)ccc3c(=O)[nH]2)CCN1`, the “hERG current change (%, negative = inhibition) at 10uM” value was determined as 25.4%.

As for `Cc1ccc(C(=O)N/C(=C\c2sccc2C)C(=O)NCCCN2CCOCC2)cc1`, the “hERG current change (%, negative = inhibition) at 10uM” value is -17.7%.

As for `CC1CN(CCOCCOc2ccccc2-c2ccccc2)CC(C)O1.O=C(O)C(=O)O` (stereo not shown), the “hERG current change (%, negative = inhibition) at 10uM” value was -13.5%.

With `Cc1nc(N(C)Cc2ccccc2)c2nnn(Cc3ccccc3)c2n1`, the “hERG current change (%, negative = inhibition) at 10uM” value stood at -37.9%.

For `CCN1C(=O)CC(N2CCN(c3ccc(OC)cc3)CC2)C1=O` (stereo not shown), the “hERG current change (%, negative = inhibition) at 10uM” value was found to be -9.88%.

For `O=C(NCc1ccccc1)NS(=O)(=O)c1ccccc1Cl`, the “hERG current change (%, negative = inhibition) at 10uM” value was -4.3%.

As to `COc1cc(/C=N/NC(=O)CCc2n[nH]c(=O)[nH]c2=O)ccc1O`, the “hERG current change (%, negative = inhibition) at 10uM” value is listed as -0.627%.

On to `O=S(=O)(NC1CCSc2ccccc21)c1ccc(Cl)nc1` (stereo not shown), for which the “hERG current change (%, negative = inhibition) at 10uM” value is given as -18.1%.

With `CCOC(=O)c1sc(=S)n(-c2ccc(OC)cc2)c1N`, the “hERG current change (%, negative = inhibition) at 10uM” value was 15.2%.

`CCOC(=O)N1CCN(CC(O)COc2ccc(C)c(C)c2)CC1.Cl` (stereo not shown): the “hERG current change (%, negative = inhibition) at 10uM” value came to 6.64%.

Turning to `CC1CCN(CCCNC(=O)COc2cc(=O)n(C)c3ccccc23)CC1`, the “hERG current change (%, negative = inhibition) at 10uM” value was 8.58%.

On to `CN(C)CCCNC(=O)c1cc(C(=O)c2cccc(Cl)c2Cl)c[nH]1`, for which the “hERG current change (%, negative = inhibition) at 10uM” value is -51%.

In the case of `Cn1c(=O)c2nc(NCc3ccccc3)cnc2n(C)c1=O`, the “hERG current change (%, negative = inhibition) at 10uM” value is -1.44%.

With `Cc1ccc(CN(Cc2cc3cccc(C)c3[nH]c2=O)C(=S)NCCCN(C)C)cc1`, the “hERG current change (%, negative = inhibition) at 10uM” value was -65%.

On to `CCCCC(=O)N1CCN(c2nc3ccc(Cl)cc3s2)CC1`, for which the “hERG current change (%, negative = inhibition) at 10uM” value is on record as -71.1%.

For the molecule `Cc1cc(=O)oc(C)c1C(=O)NCCCN1CCN(c2ccc(F)cc2)CC1`, the “hERG current change (%, negative = inhibition) at 10uM” value was -53.6%.

For the molecule `COc1cccc(NC(=O)CSc2nc3scc(C)c3c(=O)[nH]2)c1`, the “hERG current change (%, negative = inhibition) at 10uM” value turned out to be 10.5%.

As to `COc1ccc(-c2nc3ccc(C)cn3c2NCc2ccc3c(c2)OCO3)cc1`, the “hERG current change (%, negative = inhibition) at 10uM” value is listed as -34.1%.

Turning to `O=C(O)C(=O)O.O=C(c1cccs1)N1CCN(C2CCCCC2)CC1`, the “hERG current change (%, negative = inhibition) at 10uM” value was determined as -32.4%.

Consider `Cc1cccc(NC(=S)NC2CC3CCCC(C2)N3Cc2ccco2)c1` (stereo not shown), for which the “hERG current change (%, negative = inhibition) at 10uM” value came out at -21.7%.

For the molecule `O=C1C(NS(=O)(=O)c2ccc(Cl)cc2)=C(N2CCCCC2)C(=O)c2ccccc21`, the “hERG current change (%, negative = inhibition) at 10uM” value is -13.3%.

For the molecule `Cc1ccc(N2CCN(CC(O)COc3cccc(C)c3)CC2)cc1` (stereo not shown), the “hERG current change (%, negative = inhibition) at 10uM” value is reported as -55.1%.

On to `COc1ccc(C2NC(=O)C(C#N)=C(S)N2c2ccc(C)cc2)cc1OC` (stereo not shown), for which the “hERG current change (%, negative = inhibition) at 10uM” value is recorded as 18.2%.

For `O=C(Nc1cccc(F)c1)NC1CC2CCCC(C1)N2C1CC1` (stereo not shown), the “hERG current change (%, negative = inhibition) at 10uM” value was -8.34%.

Consider `CCOC(=O)N1CCN(CCC(=O)c2ccc(Br)cc2)CC1.Cl`, for which the “hERG current change (%, negative = inhibition) at 10uM” value is given as -64.6%.

`Cc1ccc(OCC(=O)O/N=C(\N)c2ccccn2)cc1C`: the “hERG current change (%, negative = inhibition) at 10uM” value is reported as -11.3%.

As for `N#Cc1ccc(CN2CCN(C(=O)CC(NC(=O)c3ccccc3)c3ccccc3)CC2)cc1` (stereo not shown), the “hERG current change (%, negative = inhibition) at 10uM” value is given as -81.2%.

`CCCCn1c(CN2CCN(c3cccc(Cl)c3)CC2)nc2c1c(=O)n(C)c(=O)n2C`: the “hERG current change (%, negative = inhibition) at 10uM” value is reported as -56.3%.

As to `N#CC(C#N)=CN=c1ccn(Cc2ccc(Cl)cc2Cl)cc1`, the “hERG current change (%, negative = inhibition) at 10uM” value is 7.39%.

In the case of `CS(=O)(=O)c1ccc(C(=O)NCc2ccccc2F)cc1`, the “hERG current change (%, negative = inhibition) at 10uM” value is given as 6.24%.

In the case of `Cc1cc(NC(=O)CN(C)S(=O)(=O)c2ccc(-c3ccc(=O)[nH]n3)s2)ccc1Br`, the “hERG current change (%, negative = inhibition) at 10uM” value is recorded as 7.95%.

Consider `O=C1c2ccccc2C(=O)N1CCCCN(C(=O)c1cc([N+](=O)[O-])cc([N+](=O)[O-])c1)c1ccc(Cl)cc1`, for which the “hERG current change (%, negative = inhibition) at 10uM” value was found to be 5.87%.

Regarding `CSc1ccccc1OCc1cc(C(=O)N2CCC(c3ccncc3)CC2)no1`, the “hERG current change (%, negative = inhibition) at 10uM” value is -58.5%.

Take `CN1CCN(Cc2ccc(-c3ccc(Cl)cc3)o2)CC1`: the “hERG current change (%, negative = inhibition) at 10uM” value is on record as -31.7%.

For the molecule `O=C(OCC(=O)N1CCN(C(=O)c2ccco2)CC1)c1ccccc1NCCO`, the “hERG current change (%, negative = inhibition) at 10uM” value is on record as 12.6%.

As to `O=C(NCc1ccccn1)C1CC(c2ccccc2Cl)=NO1` (stereo not shown), the “hERG current change (%, negative = inhibition) at 10uM” value was determined as 14.1%.

Consider `O=C(CCNS(=O)(=O)c1cccs1)N1CCN(c2cccc(Cl)c2)CC1`, for which the “hERG current change (%, negative = inhibition) at 10uM” value is listed as -10.3%.

Turning to `CCc1cccc(NC(=O)CCCN2C(=O)C(c3ccccc3)Oc3cccnc32)c1` (stereo not shown), the “hERG current change (%, negative = inhibition) at 10uM” value is listed as -2.79%.

With `Cc1c(Cl)cccc1NC(=O)CSc1nc(=O)n(CCCN2CCOCC2)c2c1CCC2`, the “hERG current change (%, negative = inhibition) at 10uM” value was found to be -47.1%.

Take `CC1CCc2c(sc3ncnc(NCCN4CCOCC4)c23)C1` (stereo not shown): the “hERG current change (%, negative = inhibition) at 10uM” value is -54.6%.

`CCS(=O)(=O)N1Cc2ccccc2CC1C(=O)Nc1cccc(C)c1` (stereo not shown): the “hERG current change (%, negative = inhibition) at 10uM” value is -4.95%.

With `COc1ccc(S(=O)(=O)NC(C)C(=O)NCc2ccncc2)cc1OC` (stereo not shown), the “hERG current change (%, negative = inhibition) at 10uM” value was 15.7%.

For the molecule `Cc1ccc(CN2CCN(Cc3ccncc3)CC2CCO)o1` (stereo not shown), the “hERG current change (%, negative = inhibition) at 10uM” value was -8.3%.

On to `COc1ccc(Cl)cc1NC(=O)CN(C)C(=O)c1ccc(COc2ccccc2)cc1`, for which the “hERG current change (%, negative = inhibition) at 10uM” value stood at 13.5%.

Consider `CCn1c2ccccc2c2nnc(SCC(=O)N(C)C3CCS(=O)(=O)C3)nc21` (stereo not shown), for which the “hERG current change (%, negative = inhibition) at 10uM” value came out at -21%.

Take `Cc1ccc(OCC(=O)NNC(=O)C2CCN(c3ncnc4sc(C)c(C)c34)CC2)cc1`: the “hERG current change (%, negative = inhibition) at 10uM” value is recorded as -50.7%.

`O=C(CN1CCC(n2nnc3ccccc32)CC1)Nc1ccc2c(c1)CCC2`: the “hERG current change (%, negative = inhibition) at 10uM” value came to -39.3%.

Turning to `O=C1OC(Nc2cc(Br)cc3cccnc23)c2ccccc21` (stereo not shown), the “hERG current change (%, negative = inhibition) at 10uM” value is -9.92%.

As to `O=C(CCCOc1ccc(Cl)cc1)Nc1nncs1`, the “hERG current change (%, negative = inhibition) at 10uM” value was found to be -28.9%.

`NC(=O)c1ccc(Oc2cccc3cccnc23)c([N+](=O)[O-])c1`: the “hERG current change (%, negative = inhibition) at 10uM” value is listed as -13.4%.

In the case of `CN(Cc1cn(-c2ccccc2)nc1-c1ccc2c(c1)OCO2)Cc1nccn1C`, the “hERG current change (%, negative = inhibition) at 10uM” value is on record as -16.1%.

Take `CCOc1ccc(S(=O)(=O)NCCC(=O)NCC2(N3CCCCC3)CCCCC2)cc1`: the “hERG current change (%, negative = inhibition) at 10uM” value is listed as -33.2%.

For `Cc1cc(NC(=O)CCC(=O)N(CCC(C)C)C(C(=O)NC2CCCC2)c2ccccc2C)no1` (stereo not shown), the “hERG current change (%, negative = inhibition) at 10uM” value is listed as -21.5%.

With `CCOC(=O)Cc1nnc(NC(=O)c2ncn[nH]2)s1`, the “hERG current change (%, negative = inhibition) at 10uM” value is -9.4%.

For the molecule `COc1cccc(-c2ccc(NC(=O)C3CCCN(Cc4cnc(N(C)C)s4)C3)cc2)c1` (stereo not shown), the “hERG current change (%, negative = inhibition) at 10uM” value is given as 8.97%.
